Screening results (PubChem BioAssay)
HT1080 IDH1KD tx = qHTS for induction of synthetic lethality in tumor cells producing 2HG: qHTS for the HT-1080-IDH1KD cell line. actives 2% (n = 360,000). HT-1080 IDH1 knockdown viability, ATP luminescence, 48 h. Potency, µM (series often up to 46.1 µM), without a hit: at the top dose activity, negative = toxicity, actives largely listed as cytotoxic;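 further: potency means the concentration at half of the fitted maximal effect; 0% = DMSO wells and -100% = cell-free medium wells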
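Knockdown cells (IDH1KD HT-1080) received compounds 2 h after plating at 750 cells/well and were kept 48 h at 37 °C in 5% FBS RPMI. A CellTiter-Glo luminescence read gave % activity for curve fitting.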
DT40 TDP1 CPT = qHTS for Inhibitors of human tyrosyl-DNA phosphodiesterase 1 (TDP1): qHTS in cells in presence of CPT. chicken DT40 Tdp1-/-;hTDP1 cells + 20 nM CPT, ATP luminescence, 48 h. Potency, µM (highest dose often 46.2 µM), for inactives: at the top dose activity change, negative = growth inhibition, hits mostly inhibitors. actives 12% (n = 420,000); further: potency means the concentration at half of the fitted maximal effect; nearly all actives have a fitted effect of over 55% in size
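Chicken DT40 Tdp1-/- cells stably complemented with human TDP1 were seeded at 400 cells/well in medium containing 20 nM camptothecin, exposed to pin-transferred compounds, and grown at 37 °C for at least 48 hr. Viability was read as ATP luminescence.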
IL1B secr inh = qHTS for Inhibitors of Inflammasome Signaling: IL-1-beta AlphaLISA Primary Screen | THP-1 LPS/ATP IL-1B secretion, AlphaLISA, 16 h; stronger effect = lower value | activity change, % at 57.5 µM | actives 4.7% (n = 360,000); in the data active means activity change below about -50%; inconclusive means mostly about -30% to -49%
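Secreted IL-1B measured by AlphaLISA bead assay after 16 h compound exposure of THP-1 cells; compounds (final up to 57.5 uM) added 1 h before LPS (250 ng/mL) and ATP (1.25 mM) stimulation; lower signal means less secretion.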
uPA generation = qHTS for Inhibitors of Cell Surface uPA Generation; Potency, µM (top dose mostly 38.3 µM), for inactives: at the highest dose activity change, negative = inhibition, usual class: inhibitors; AID 540303, 2011; cell surface uPA generation assay, qHTS; actives 0.31% (n = 330,000); active means well fitted inhibition curve with a large enough effect; inconclusive means small, poorly fitted or top-dose-only effect; inactive means no such curve, though single readings can be large or run the other way; tested in mouse RAW 264.7 cells; further: potency means the concentration at half of the fitted maximal effect; nearly all actives have a fitted effect of over 55% in size
HT1080-NT tox = qHTS for induction of synthetic lethality in tumor cells producing 2HG: qHTS for the HT-1080-NT fibrosarcoma cell line; HT-1080-NT fibrosarcoma viability, CellTiter-Glo ATP luminescence, 48 h; Potency, µM (series often up to 46.1 µM), for inactives: top-dose activity, negative = less viability, hits mostly cytotoxic; actives 1.6% (n = 360,000); AID 686970, 2013;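 further: NT is the 2HG producing partner of a matched IDH1 knockdown line; potency means the concentration at half of the fitted maximal effect; 0% = DMSO-treated cells and -100% = media-only wells without cells; nearly all actives have a fitted effect of over 55% in size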
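HT-1080-NT fibrosarcoma cells (2HG-overproducing), 750 cells/well in RPMI with 5% FBS, dosed after 2 h and incubated 48 h at 37C. CellTiter-Glo luminescence normalized to DMSO and no-cell wells; concentration-response curves fitted and classed.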
TDP1 cell noCPT = qHTS for Inhibitors of human tyrosyl-DNA phosphodiesterase 1 (TDP1): qHTS in cells in absence of CPT | DT40 Tdp1-/- hTDP1 cells, no CPT, ATP luminescence, 48 h | Potency, µM (doses to about 46.2 µM), for inactives: at the highest dose activity change, negative = growth inhibition, hits mostly inhibitors | actives 15% (n = 420,000); further: potency means the concentration at half of the fitted maximal effect; nearly all actives have a fitted effect of over 55% in size
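Readout: luminescence from CellTiter-Glo after 30 min in the dark at RT. Cells: DT40 Tdp1-/- with stable hTDP1, 400/well. Exposure: compounds alone, ≥48 hr, 37 °C.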
Numbers without * were called inactive; ? = inconclusive; . = no result shown. An excerpt weighted towards active compounds, which were near 19% of everything screened. Unless noted, the call rests on the fitted dose curve; in most records, active means well fitted curve in the direction sought with a large enough effect; inconclusive means small, poorly fitted or top-dose-only effect, or another doubt; inactive means no such curve, though single readings can be large; an effect the other way counts as inactive or inconclusive. Unless noted, on the % scale 0 is the no-effect control and ±100 the full control effect.

SMILES | HT1080 IDH1KD tx | DT40 TDP1 CPT | IL1B secr inh | uPA generation | HT1080-NT tox | TDP1 cell noCPT
CCC(C)Sc1cc(C)c(C#N)c2nc3ccccc3n12 (configuration not stated) | -21.1% | 18.4µM* | 4.7 | -9.0% | -11.3% | 16.4µM*
CCC1CN(C(=O)N2CCC(C(=O)NCc3cccc(C)c3)CC2)c2ccccc2O1 (configuration not stated) | . | 16.4µM* | . | . | . | 20.6µM*
Cc1nc(N2CCCC2)c2c(C(=O)N3CCN(c4cc(Cl)ccc4C)CC3)c(C)oc2n1 | . | ? | . | . | . | 18.4µM*
COc1ccc(C)cc1NC(=O)CSc1nnc(COc2ccccc2)n1Cc1ccco1 | -7.6% | 16.4µM* | -8.8 | -5.5% | -21.5% | 20.6µM*
CCN(CC)S(=O)(=O)c1ccc(C(=O)NC(=S)N2CCCCC2C)cc1 (configuration not stated) | 1.0% | ? | -5.1 | . | -10.8% | 16.4µM*
CN(CC(=O)Nc1ccccc1Cl)C(=O)c1ccc(COc2ccccc2)cc1 | -13.9% | ? | -21.9 | 3.0% | -3.9% | ?
COC(=O)C(C(C)=O)C1=C/C(=N\S(=O)(=O)c2ccc(C)cc2)c2ccccc2C1=O (configuration not stated) | ? | 3.55µM* | 15.6 | . | ? | 10µM*
CN(C)S(=O)(=O)c1ccc(C(=O)Nc2cc(S(=O)(=O)Nc3ccccc3Cl)ccc2N2CCCCC2)cc1 | 1.7% | 8.2µM* | -4.5 | -0.2% | 7.8% | 16.4µM*
COc1ccc(CCN2CCCn3c2nc2c3c(=O)[nH]c(=O)n2C)cc1OC | 18.4µM* | 25.9µM* | 53.7 | -8.1% | ? | 7.31µM*
C[C@]12CCC(=O)C=C1CC[C@@H]1C2[C@@H](O)C[C@@]2(C)[C@H]1CC[C@]2(O)C(=O)CO (some centres not stated) | . | 0.9% | . | . | . | ?
O=C(CCCCC(=O)NN=Cc1ccc(Cl)cc1)NN=Cc1ccc(Cl)cc1 | -2.9% | ? | -2.5 | 3.3% | -7.4% | ?
S=C(NCC1(c2ccccc2)CCCC1)Nc1ccccc1 | -9.3% | 20.6µM* | 8.9 | -13.8% | -7.8% | 11.6µM*
CS(=O)(=O)c1ccc(C(=O)OCC(=O)NC(=O)NC2CCCCC2)cc1[N+](=O)[O-] | . | 2.82µM* | . | . | . | 4.47µM*
O=C(COC(=O)Cc1ccccc1F)NCCNC(=O)COC(=O)Cc1ccccc1F | 9.9% | -4.4% | 3.8 | 10.9% | 1.1% | -0.9%
CCc1cccc(C)c1NC(=O)NC1COc2ccccc2C1 (configuration not stated) | . | -25.3% | . | . | . | -25.5%
COc1ccc(-c2cc(C(=O)N(C)Cc3ccccc3F)c3ccccc3n2)cc1OC | -19.5% | ? | ? | -16.1% | -12.8% | 18.4µM*
O=C(C[N+]12CCCc3cccc(c31)CCC2)c1ccccc1 | . | ? | . | . | . | 10µM*
CCN(CC)C(=O)Cn1cc(/C=C(\C#N)C(=O)N2CCN(c3ccccc3)CC2)c2ccccc21 | 3.3% | 20.6µM* | -7.1 | . | 4.6% | ?
CC(C)n1cc(CNC(=O)C2CCC(=O)N(Cc3ccccc3F)C2)cn1 (configuration not stated) | 14.1% | 11.2% | 21.4 | -0.3% | 4.8% | 1.1%
O=S1(=O)CCN(C2CC2)CC1 | 17.2% | -3.2% | 30.0 | . | 8.9% | 48.7%
O=C(/C=C/c1ccc([N+](=O)[O-])cc1)NCCc1ccccc1 | 12.2% | ? | -9.0 | 10.6% | 7.5% | ?
O=C(O)c1ccc(CNC(=O)C2CCN(S(=O)(=O)c3ccc4c(c3)OCCO4)CC2)cc1 | -1.3% | -2.1% | -7.3 | . | 8.7% | -1.8%
CC(C)(C)c1ccc(C(=O)N2CCNCC2)cc1 | -4.2% | -22.5% | -2.6 | -8.0% | -3.5% | -22.2%
CCN(Cc1cc2cc(C)ccc2[nH]c1=O)C(=O)c1cccc(OC)c1 | -8.3% | ? | -9.4 | 2.3% | 0.5% | ?
CCOc1ccc2nc(SCCNS(=O)(=O)c3ccccc3)sc2c1 | ? | -28.2% | -68.4* | 6.1% | ? | 16.4µM*
SMILES | HT1080 IDH1KD tx | DT40 TDP1 CPT | IL1B secr inh | uPA generation | HT1080-NT tox | TDP1 cell noCPT
Cc1ncc(Cc2ccccc2)c(C2CCN(S(=O)(=O)C[C@]34CC[C@H](CC3=O)C4(C)C)CC2)n1 | . | ? | . | . | . | 14.6µM*
CCCCCCCCCC(=O)Nn1cnc2ccccc2c1=O | -2.0% | -9.8% | -14.6 | 20.8% | -16.6% | -29.2%
COc1ccc(N2C(=O)CC(NC3CCCCNC3=O)C2=O)cc1 (configuration not stated) | 21.8% | 0.4% | 0.0 | -1.3% | 43.0% | -16.3%
CCCCN(C(=O)c1c(CC)noc1C)c1c(N)n(CCC)c(=O)[nH]c1=O | 3.3% | 6.7% | -1.6 | -0.7% | 0.8% | 4.6%
Cc1cccc(-c2cc3nc4c(c(N5CCCC(O)C5)n3n2)CCC4)c1 (configuration not stated) | ? | ? | . | 10.5% | ? | 25.9µM*
CCOc1ccc(CCNC(=O)c2nn(C)c3c2CSc2ccccc2-3)cc1 | . | 16.4µM* | . | . | . | ?
CCN(CC)c1ccc(-n2nc3cc(C)c(NC(=O)c4ccccc4C)cc3n2)c(C)c1 | . | 16.4µM* | . | . | . | 20.6µM*
Cc1cccc(OCCOC(=O)CN2C(=O)NC3(CCCC3)C2=O)c1 | 0.3% | ? | ? | -0.4% | -5.1% | ?
C#CCN1C(=O)S/C(=C\c2ccc(-c3ccc(C(=O)O)cc3C)o2)C1=O | -8.5% | -1.0% | 30.1 | -0.1% | 2.3% | 5.0%
Cc1onc(NC(=O)c2ccc(Cl)cc2Cl)c1Br | -6.0% | ? | -10.5 | -3.1% | 17.9% | 10.3µM*
CC(C)NC(=O)c1cc2cc([N+](=O)[O-])ccc2s1 | -0.8% | ? | -7.2 | -6.9% | 0.2% | 14.6µM*
COc1ccc(CCNC(=O)/C=C/c2ccco2)cc1OC | 4.7% | -7.5% | 6.7 | -6.2% | 17.8% | -8.7%
Cc1cccc(Cn2cc3c(=O)n(CC(=O)Nc4ccc(C)c(F)c4)nc-3c3cc(F)ccc32)c1 | . | 5.5% | . | . | . | -21.2%
CN=C1S/C(=C\c2ccc(N3CCOCC3)c(F)c2)C(=O)N1C | 0.8% | ? | 12.8 | -2.9% | 1.4% | 14.6µM*
C[N+]1(CC(=O)c2ccc(I)cc2)CCCc2ccccc21 (configuration not stated) | . | 7.94µM* | . | . | . | 7.08µM*
Cc1ccc(C)c(N2CCN(S(=O)(=O)CC34CCC(CC3=O)C4(C)C)CC2)c1 (configuration not stated) | -28.6% | ? | 13.9 | 7.7% | ? | -24.1%
